# MCF10A rerep: A quantitative high throughput screen for small molecules that induce DNA re-replication in MCF 10a normal breast cells; Potency, µM (top dose mostly 46.1 µM), hits mostly activators; 2.9% of 350,000 active; MCF 10A DNA re-replication, Hoechst nuclear intensity, 48 h; further: nearly all actives have a fitted effect of over 50% in size
# KB-V1 cytotox: qHTS assay for MDR1-selective chemotherapeutics: Primary screen using the drug-selected MDR subline cells KB-V1 | Potency, µM (top dose mostly 46.1 µM), usual class: cytotoxic | KB-V1 MDR cells viability, CellTiter-Glo, 72 h | 3.4% of 400,000 active; further: nearly all actives have a fitted effect of over 60% in size
#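 KB-V1, DMEM (no phenol red) + 10% FBS; cpd pin-transferred, titration series; 72 h, 37 degrees C; CellTiter-Glo, luminescence. Data normalized, curve-fit.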
# KB-3-1 tox: qHTS assay for MDR1-selective chemotherapeutics: Primary screen using the parental adenocarcinoma cell KB-3-1 | KB-3-1 viability, CellTiter-Glo ATP luminescence, 72 h | 1.4% of 400,000 active | Potency, µM (top dose mostly 46.1 µM), usual class: cytotoxic; further: nearly all actives have a fitted effect of over 60% in size
#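 KB-3-1 cells, DMEM (no phenol red) + 10% FBS; compound by pin transfer, 72 h, 37 °C. Readout: CellTiter-Glo luminescence after 10 min. Data normalized, curve-fitted.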
# HT1080 IDH1KD tx: qHTS for induction of synthetic lethality in tumor cells producing 2HG: qHTS for the HT-1080-IDH1KD cell line | HT-1080 IDH1 knockdown viability, ATP luminescence, 48 h | Potency, µM (top dose mostly 46.1 µM), actives largely listed as cytotoxic | 2% of 360,000 active
#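 Viability of IDH1-knockdown HT-1080 fibrosarcoma cells was assessed by CellTiter-Glo after 48 h at 37 °C with titrated compound; concentration-effect curves were classified by fit quality and response size.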
# SW480 rereplic: A quantitative high throughput screen for small molecules that induce DNA re-replication in SW480 colon adenocarcinoma cells; SW480 DNA re-replication, Hoechst DNA content imaging, 48 h; Potency, µM (doses to about 46.1 µM), hits mostly activators; 1.8% of 340,000 active; further: nearly all actives have a fitted effect of over 55% in size
#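 Readout is total intensity of Hoechst-stained nuclei, excited at 405 nm and collected at 500-530 nm. Compound treatment lasted 48 hr at 37 C in 5% CO2 before staining.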
# HT1080NT lethal: qHTS for induction of synthetic lethality in tumor cells producing 2HG: qHTS for the HT-1080-NT fibrosarcoma cell line. HT-1080-NT fibrosarcoma viability, CellTiter-Glo ATP luminescence, 48 h. 1.6% of 360,000 active. Potency, µM (series often up to 46.1 µM), hits mostly cytotoxic. AID 686970, 2013;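 further: NT is the 2HG producing partner of a matched IDH1 knockdown line; nearly all actives have a fitted effect of over 55% in size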
#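 Fibrosarcoma NT cells, 750 per well in 5% FBS RPMI, were exposed to compound for 48 hours. Viability: CellTiter-Glo luminescence.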
# Hits are given with their value; 0 = inactive; ? = inconclusive; - = no result given; [ ] = dose if it differs, or a comment. Shown are actives, neighbours in structure and some others; about 7.9% of the full set was active somewhere. The call rests on the fitted dose curve; in most records, active means well fitted curve in the direction sought with a large enough effect; inconclusive means small, poorly fitted or top-dose-only effect, or another doubt; inactive means no such curve, though single readings can be large; an effect the other way counts as inactive or inconclusive.
SMILES,MCF10A rerep,KB-V1 cytotox,KB-3-1 tox,HT1080 IDH1KD tx,SW480 rereplic,HT1080NT lethal
Cc1ccc(S(=O)(=O)N2CCCC(C)C2)cc1 (stereo unspecified),0,0,0,0,0,0
Cc1cc(C)c2c(N)c(C(=O)Nc3ccccc3Br)sc2n1,5.8µM,0,0,0,18µM,0
COC(=O)[C@]12CCCCC=C1N(CCC1=CCCCC1)C(=O)[C@H](CC(=O)NCc1cccs1)C2,-,0,?,0,-,?
COc1ccc(-c2cc(C(F)(F)F)n3nc(C(=O)NCCN4CCOCC4)cc3n2)cc1,0,0,0,0,0,0
CCCCc1c(-c2cccc(F)c2)ncn1CCc1ccccc1OC,-,12µM,?,?,-,?
COc1ccc(C(=O)Nn2c(SCC(=O)N3CCC(C)CC3)nc3ccccc3c2=O)cc1,0,5.2µM,0,?,0,?
Cc1ccc(NNC(=O)c2snnc2C)cc1Cl,0,0,0,0,2.3µM,0
O=C(Nc1cc(Cl)ccc1Cl)c1cc([N+](=O)[O-])cc(Br)c1O,-,0,0,-,-,-
O=C1N(Cc2ccccc2F)c2ccccc2C12OCCCO2,0,0,0,0,0,0
Cn1c(=O)c2c(ncn2Cc2ccc(Cl)c(Cl)c2)n(C)c1=O,0,2.6µM,?,0,0,0
Cc1ccc(NC(=O)/C(C#N)=C/c2cc(C)n(-c3ccc(Br)cc3)c2C)cc1C,-,0,0,-,-,-
O=C(NCc1ccccn1)c1ccc(-c2ccccc2)cc1,0,0,0,0,0,0
CN=C1NC(C)(C)C2CCC(C)(CC2)S1,12µM,0,0,0,0,0
Fc1ccc(N=C2NN=C(c3cc(F)ccc3F)CS2)cc1,?,0,?,?,?,?
CC(CSC(=O)c1ccccc1)C(=O)N1C[C@@H](Sc2ccccc2)C[C@H]1C(=O)O (stereo partly specified),0,-,-,-,0,-
O=C(/C=C/c1ccc(Cl)cc1)N1CCN(c2ccc([N+](=O)[O-])c(N3CCOCC3)c2)CC1,0,2.3µM,?,0,0,0
CC(=O)NC(=S)Nc1ccc(NC(=O)COc2ccc(Cl)cc2Cl)cc1,0,0,0,?,0,?
COc1ccc2c(CNCc3cccs3)c(C(=O)O)n(Cc3ccc(F)cc3Cl)c2c1,-,?,0,-,-,-
COc1cc(OC)c(C(=O)OCC(=O)NC23CC4CC(CC(C4)C2)C3)cc1OC,0,8.2µM,0,0,0,0
CCc1ccc(-c2cc(C)no2)cc1S(=O)(=O)N1CCN(C(=O)c2ccco2)CC1,0,0,0,0,0,0
COC(=O)c1c(C)oc2ccc(NS(=O)(=O)c3cc(OC)ccc3OC)cc12,?,10µM,26µM,?,0,?
COc1ccc(NC(=O)C2(C)CCN2CCc2ccccc2)cc1OC (stereo unspecified),-,0,0,0,-,0
CCCNC(=O)C1(C)CCCN(C(=O)c2c(F)ccc(C)c2F)C1 (stereo unspecified),-,0,0,0,-,0
CCOC(=O)c1c(-c2ccccc2)oc2ccc(N(C(C)=O)S(=O)(=O)c3cc(C)ccc3C)cc12,-,?,0,-,-,-
O=C(Nc1ccccc1N1CCOCC1)c1ccccc1NS(=O)(=O)c1ccc(F)c(F)c1,?,?,?,?,0[9.22 µM],18µM
SMILES,MCF10A rerep,KB-V1 cytotox,KB-3-1 tox,HT1080 IDH1KD tx,SW480 rereplic,HT1080NT lethal
Cn1c(SCC(=O)NNC(=O)Nc2ccccc2)nnc1-c1ccccc1,0,0,?,0,0,0
Nn1cnc2cc3ccccc3cc2c1=O,0,0,0,-,0,-
N#CC1=C(N)Oc2cc(N)ccc2C1c1cc(Br)cs1 (stereo unspecified),?,?,8.2µM,2.91µM,16.4µM,2.06µM
COc1ccc(C2c3ccc4ccccc4c3Oc3ncn(CCCO)c(=N)c32)cc1OC (stereo unspecified),18µM,?,?,5.2µM,18µM,7.3µM
CC(C)c1ccc(C(=O)N2CCCCC2c2cc(C(=O)Nc3ccncc3)no2)cc1 (stereo unspecified),-,0,0,0,-,0
O=C(c1ccc(CS(=O)c2cccc(Cl)c2)o1)N1CCOCC1 (stereo unspecified),0,0,0,0,0,0
COc1ccc(C2(c3ccc(OC)cc3)NC(=O)N(CC(=O)Nc3cc(C)ccc3OC)C2=O)cc1,0,0,0,?,0,0
N#Cc1ccc(OCC(=O)Nc2ccc(S(=O)(=O)N3CCOCC3)cc2)cc1,0,0,0,0,0,0
Cc1cccc(NC(=S)N/N=C/c2c[nH]c3ccccc23)c1,1.8µM,?,12µM,16µM,12µM,23µM
Cn1nc(-c2ccc(N3CCOCC3)c(NS(=O)(=O)c3ccc(Cl)cc3)c2)c2ccccc2c1=O,?,?,?,18.4µM,0[9.22 µM],?
CCc1cc(C(=O)Nc2cnn(Cc3ccc(F)cc3)c2)no1,-,0,0,-,-,-
CCn1cc(C(=O)N2CCN(c3cc(Cl)ccc3C)CC2)c(=O)c2cc(S(=O)(=O)N3CCOCC3)ccc21,-,0,?,-,-,-
COC1=C(Br)C(=O)c2ncccc2C1=O,5.2µM,?,?,8.2µM,2.9µM,0
COc1ccc(OC)c(Nc2nc(C3CC3)nc3c2nnn3Cc2ccccc2)c1,0,2.1µM,0,0,0,0
O=C(N/C=N/OCc1cccc(C(F)(F)F)c1)N1OC[C@@H]2COc3ccc4ccccc4c3[C@@H]21,0,16.4µM,?,0,0,0
Cc1cc(N2CCN(C)CC2)nc2ccc(NC(=O)Nc3ccccc3Br)cc12,-,?,0,-,-,-
COCC1CCCCN1C(=O)c1cc(COc2ccc3ncccc3c2)on1 (stereo unspecified),0,?,?,0,0,0
COc1ccc(NC(=O)C(NC(=O)Cc2cccs2)c2ccccc2)cc1 (stereo unspecified),0,12µM,0,0,0,0
O=[N+]([O-])c1cccc(/C=N/n2cnnc2)c1,0,0,0,0,0,0
C=CCN(c1ccccc1)S(=O)(=O)c1cccc(C(=O)NC2CCN(Cc3ccccc3)CC2)c1,?,?,21µM,0,?,0
COc1ccc(-c2cc(C(F)(F)F)nc(S(=O)(=O)CCCC(=O)Nc3cccc(O)c3)n2)cc1OC,6.5µM,0,0,12µM,?,18µM
CCOc1ccccc1NC(=O)c1ccc2[nH]c(C)c(C)c2c1,?,0,0,?,23µM,?

# Source: PubChem BioAssay
